Source: PMC7862700, “An all-to-all approach to the identification of sequence-specific readers for epigenetic DNA modifications on cytosine”

Tests used:
Assay in all cases: DAPPL (digital affinity profiling via proximity ligation, sequencing); 10 mM Tris-HCl pH 7.5, 50 mM NaCl, 1 mM DTT, 4% glycerol, room temperature, 30 min; GST-TFs on glutathione beads, 16-mer random dsDNA library, 0.1% formaldehyde crosslink after washing; high values mean tight binding
FEV = target: T1, FEV (Homo sapiens, UniProt Q99581 1-238); conditions: protein: recombinant; tags: N-terminal GST; dsDNA, one strand shown
T1 sequence: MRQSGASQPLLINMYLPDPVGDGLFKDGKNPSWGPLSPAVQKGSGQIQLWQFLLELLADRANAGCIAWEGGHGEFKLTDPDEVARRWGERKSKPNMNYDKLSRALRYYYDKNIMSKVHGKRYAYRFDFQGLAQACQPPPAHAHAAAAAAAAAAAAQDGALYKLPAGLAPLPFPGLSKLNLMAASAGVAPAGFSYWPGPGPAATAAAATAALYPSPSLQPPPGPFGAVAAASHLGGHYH
In short: (§1)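 Beads coated with glutathione captured GST-fused human transcription factors that had been expressed in yeast, and the factors were then given DNA barcodes and pooled with a tag-only sample. The pools were incubated with 200 nmole of a random double-stranded 16-mer DNA library in Tris/NaCl/DTT/glycerol buffer for 30 min at room temperature, washed, crosslinked with 0.1% formaldehyde and proximity-ligated with BsaI/T4 ligase at 37 °C for 1 h. PCR amplification and Illumina NextSeq500 sequencing came last. Binding signal is each hexamer's read frequency for a factor divided by its frequency for the tag-only sample.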

ETV5 = ETV5 (Homo sapiens, UniProt P41161 1-510); conditions: protein: recombinant; tags: N-terminal GST; dsDNA, one strand shown
ETV5, sequence (P41161 whole entry): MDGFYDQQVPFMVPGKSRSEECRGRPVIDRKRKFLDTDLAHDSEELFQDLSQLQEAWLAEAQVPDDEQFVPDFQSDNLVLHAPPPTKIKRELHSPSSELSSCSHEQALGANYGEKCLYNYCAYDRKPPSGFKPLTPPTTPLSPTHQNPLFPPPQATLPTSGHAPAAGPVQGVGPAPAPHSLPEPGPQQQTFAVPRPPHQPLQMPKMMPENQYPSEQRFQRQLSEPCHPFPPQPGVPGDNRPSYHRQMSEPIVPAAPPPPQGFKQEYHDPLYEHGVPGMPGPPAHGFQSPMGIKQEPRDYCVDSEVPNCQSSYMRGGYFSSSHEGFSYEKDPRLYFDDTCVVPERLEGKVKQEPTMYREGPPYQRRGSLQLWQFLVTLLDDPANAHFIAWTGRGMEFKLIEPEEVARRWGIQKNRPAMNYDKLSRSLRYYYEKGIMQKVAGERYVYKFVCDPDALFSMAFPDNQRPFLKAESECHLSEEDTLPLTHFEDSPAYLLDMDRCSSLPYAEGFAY
In short: as §1

HSF1 = HSF1 (Homo sapiens, UniProt Q00613 1-529); conditions: protein: recombinant; tags: N-terminal GST; chain copies: 3; dsDNA, one strand shown
HSF1, sequence (Q00613 whole entry): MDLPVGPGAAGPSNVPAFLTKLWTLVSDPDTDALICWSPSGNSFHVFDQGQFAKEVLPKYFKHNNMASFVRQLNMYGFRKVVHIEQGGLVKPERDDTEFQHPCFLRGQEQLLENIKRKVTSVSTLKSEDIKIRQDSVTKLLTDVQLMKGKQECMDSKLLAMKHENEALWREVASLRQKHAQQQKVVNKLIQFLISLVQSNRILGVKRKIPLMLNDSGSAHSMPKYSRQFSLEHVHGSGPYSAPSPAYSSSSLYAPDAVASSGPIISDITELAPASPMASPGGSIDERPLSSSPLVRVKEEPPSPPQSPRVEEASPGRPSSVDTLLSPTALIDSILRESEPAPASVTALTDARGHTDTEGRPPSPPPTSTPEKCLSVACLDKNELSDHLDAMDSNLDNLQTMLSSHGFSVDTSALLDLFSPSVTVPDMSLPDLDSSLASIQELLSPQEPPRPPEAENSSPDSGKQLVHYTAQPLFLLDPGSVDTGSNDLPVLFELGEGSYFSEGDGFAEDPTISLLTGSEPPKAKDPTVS
In short: as §1

SPIC = target: T2, SPIC (Homo sapiens, UniProt Q8N5J4 1-248); conditions: protein: recombinant; tags: N-terminal GST; dsDNA, one strand shown
T2 sequence: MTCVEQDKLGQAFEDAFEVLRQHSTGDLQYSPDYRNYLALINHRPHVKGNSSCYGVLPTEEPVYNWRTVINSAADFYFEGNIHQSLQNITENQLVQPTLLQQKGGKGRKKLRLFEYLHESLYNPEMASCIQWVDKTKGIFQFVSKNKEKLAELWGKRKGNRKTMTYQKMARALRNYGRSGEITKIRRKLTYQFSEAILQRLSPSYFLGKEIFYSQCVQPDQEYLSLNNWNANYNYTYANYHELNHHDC
In short: as §1

ELF4 = ELF4 (Homo sapiens, UniProt Q99607 1-663); conditions: protein: recombinant; tags: N-terminal GST; dsDNA, one strand shown
ELF4, sequence (Q99607 whole entry): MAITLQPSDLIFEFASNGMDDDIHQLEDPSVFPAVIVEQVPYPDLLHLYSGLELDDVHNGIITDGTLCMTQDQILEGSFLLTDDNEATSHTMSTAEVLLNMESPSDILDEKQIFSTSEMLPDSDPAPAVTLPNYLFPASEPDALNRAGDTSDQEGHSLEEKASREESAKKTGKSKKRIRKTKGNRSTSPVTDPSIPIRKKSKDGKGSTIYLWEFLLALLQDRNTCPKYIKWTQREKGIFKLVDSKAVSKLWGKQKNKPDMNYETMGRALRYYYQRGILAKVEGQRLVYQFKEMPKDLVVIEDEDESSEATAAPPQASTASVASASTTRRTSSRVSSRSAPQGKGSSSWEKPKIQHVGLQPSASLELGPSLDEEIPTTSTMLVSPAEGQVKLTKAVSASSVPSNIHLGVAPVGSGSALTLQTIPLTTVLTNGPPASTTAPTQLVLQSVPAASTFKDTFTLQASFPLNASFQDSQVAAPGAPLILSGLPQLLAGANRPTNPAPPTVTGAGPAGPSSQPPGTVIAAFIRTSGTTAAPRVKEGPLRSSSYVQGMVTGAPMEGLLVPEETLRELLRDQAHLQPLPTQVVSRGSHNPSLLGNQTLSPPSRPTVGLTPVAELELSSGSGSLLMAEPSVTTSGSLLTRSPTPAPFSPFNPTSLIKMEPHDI
In short: as §1

ELK4 = target: T3, ELK4 (Homo sapiens, UniProt P28324-2 1-405); conditions: protein: recombinant; tags: N-terminal GST; dsDNA, one strand shown
T3 sequence: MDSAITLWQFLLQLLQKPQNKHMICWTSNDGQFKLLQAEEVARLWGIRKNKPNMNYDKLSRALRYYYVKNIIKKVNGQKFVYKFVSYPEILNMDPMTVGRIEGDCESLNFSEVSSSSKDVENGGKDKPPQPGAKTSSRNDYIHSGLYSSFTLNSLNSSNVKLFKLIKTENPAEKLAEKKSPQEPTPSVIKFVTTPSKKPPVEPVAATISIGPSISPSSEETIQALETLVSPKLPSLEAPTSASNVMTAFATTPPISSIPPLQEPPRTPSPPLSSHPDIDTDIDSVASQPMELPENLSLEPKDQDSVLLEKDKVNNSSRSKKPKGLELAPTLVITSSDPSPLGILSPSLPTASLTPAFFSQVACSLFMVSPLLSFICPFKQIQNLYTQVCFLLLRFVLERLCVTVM
In short: as §1

ETV2 = target: T4, ETV2 (Homo sapiens, UniProt O00321 1-342); conditions: protein: recombinant; tags: N-terminal GST; dsDNA, one strand shown
T4 sequence: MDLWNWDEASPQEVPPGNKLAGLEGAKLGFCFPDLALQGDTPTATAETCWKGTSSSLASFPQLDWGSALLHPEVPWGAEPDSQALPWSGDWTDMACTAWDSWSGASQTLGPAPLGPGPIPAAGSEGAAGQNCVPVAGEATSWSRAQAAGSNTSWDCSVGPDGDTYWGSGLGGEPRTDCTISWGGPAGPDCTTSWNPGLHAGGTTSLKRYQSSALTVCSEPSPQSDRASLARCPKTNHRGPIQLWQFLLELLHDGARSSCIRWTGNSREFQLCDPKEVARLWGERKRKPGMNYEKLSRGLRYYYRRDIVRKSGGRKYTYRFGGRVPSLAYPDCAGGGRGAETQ
In short: as §1

ELF3 = target: T5, ELF3 (Homo sapiens, UniProt P78545 1-371); conditions: protein: recombinant; tags: N-terminal GST; dsDNA, one strand shown
T5 sequence: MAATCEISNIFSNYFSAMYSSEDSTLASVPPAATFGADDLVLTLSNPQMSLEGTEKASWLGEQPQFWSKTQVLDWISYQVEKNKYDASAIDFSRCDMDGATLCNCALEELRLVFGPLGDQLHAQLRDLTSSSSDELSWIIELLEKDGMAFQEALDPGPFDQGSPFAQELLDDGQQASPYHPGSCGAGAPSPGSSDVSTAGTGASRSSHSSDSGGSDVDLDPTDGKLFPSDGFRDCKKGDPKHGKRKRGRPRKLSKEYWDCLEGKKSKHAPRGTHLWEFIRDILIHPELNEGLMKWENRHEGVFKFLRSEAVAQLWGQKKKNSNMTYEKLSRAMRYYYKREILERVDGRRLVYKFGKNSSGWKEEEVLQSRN
In short: as §1

CRX = CRX (Homo sapiens, UniProt O43186 1-299); conditions: protein: recombinant; tags: N-terminal GST; dsDNA, one strand shown
CRX, sequence (O43186 whole entry): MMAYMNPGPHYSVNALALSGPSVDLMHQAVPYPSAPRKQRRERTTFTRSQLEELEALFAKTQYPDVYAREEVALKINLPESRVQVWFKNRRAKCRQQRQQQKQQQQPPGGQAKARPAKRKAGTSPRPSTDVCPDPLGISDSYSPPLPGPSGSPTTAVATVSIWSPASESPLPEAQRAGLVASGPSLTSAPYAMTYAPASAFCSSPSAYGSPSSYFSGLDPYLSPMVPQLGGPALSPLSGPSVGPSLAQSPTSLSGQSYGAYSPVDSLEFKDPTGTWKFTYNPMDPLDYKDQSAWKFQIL
In short: as §1

ETV1 = ETV1 (Homo sapiens, UniProt P50549 1-477); conditions: protein: recombinant; tags: N-terminal GST; dsDNA, one strand shown
ETV1, sequence (P50549 whole entry): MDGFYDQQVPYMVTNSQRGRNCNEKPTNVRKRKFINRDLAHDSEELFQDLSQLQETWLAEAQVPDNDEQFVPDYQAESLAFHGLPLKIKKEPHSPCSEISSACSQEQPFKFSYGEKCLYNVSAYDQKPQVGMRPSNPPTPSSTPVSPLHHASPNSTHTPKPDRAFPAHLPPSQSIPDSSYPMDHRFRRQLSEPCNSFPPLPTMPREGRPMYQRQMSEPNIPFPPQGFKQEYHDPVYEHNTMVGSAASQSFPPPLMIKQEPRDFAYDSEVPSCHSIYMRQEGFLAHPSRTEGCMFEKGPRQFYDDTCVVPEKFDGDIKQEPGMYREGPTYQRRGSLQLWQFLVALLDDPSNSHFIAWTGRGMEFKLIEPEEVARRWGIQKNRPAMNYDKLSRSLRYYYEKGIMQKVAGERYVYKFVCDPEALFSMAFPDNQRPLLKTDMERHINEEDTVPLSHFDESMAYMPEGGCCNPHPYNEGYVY
In short: as §1

ERF = target: T6, ERF (Homo sapiens, UniProt P50548 1-548); conditions: protein: recombinant; tags: N-terminal GST; dsDNA, one strand shown
T6 sequence: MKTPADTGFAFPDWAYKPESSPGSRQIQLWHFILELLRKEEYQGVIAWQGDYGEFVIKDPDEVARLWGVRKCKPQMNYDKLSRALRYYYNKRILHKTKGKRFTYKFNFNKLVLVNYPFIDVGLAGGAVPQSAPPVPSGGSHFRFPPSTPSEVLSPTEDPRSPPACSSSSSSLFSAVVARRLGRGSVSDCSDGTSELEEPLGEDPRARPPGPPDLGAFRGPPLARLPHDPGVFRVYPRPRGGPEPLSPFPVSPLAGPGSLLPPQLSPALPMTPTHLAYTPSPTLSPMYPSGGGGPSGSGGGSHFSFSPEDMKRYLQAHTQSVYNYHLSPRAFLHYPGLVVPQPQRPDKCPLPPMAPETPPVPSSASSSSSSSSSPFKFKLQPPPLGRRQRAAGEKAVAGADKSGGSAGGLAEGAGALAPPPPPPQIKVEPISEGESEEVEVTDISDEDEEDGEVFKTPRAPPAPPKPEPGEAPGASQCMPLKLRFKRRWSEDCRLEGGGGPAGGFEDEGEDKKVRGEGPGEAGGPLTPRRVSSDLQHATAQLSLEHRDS
In short: as §1

ETV3L = target: T7, ETV3L (Homo sapiens, UniProt Q6ZN32 1-361); conditions: protein: recombinant; tags: N-terminal GST; dsDNA, one strand shown
T7 sequence: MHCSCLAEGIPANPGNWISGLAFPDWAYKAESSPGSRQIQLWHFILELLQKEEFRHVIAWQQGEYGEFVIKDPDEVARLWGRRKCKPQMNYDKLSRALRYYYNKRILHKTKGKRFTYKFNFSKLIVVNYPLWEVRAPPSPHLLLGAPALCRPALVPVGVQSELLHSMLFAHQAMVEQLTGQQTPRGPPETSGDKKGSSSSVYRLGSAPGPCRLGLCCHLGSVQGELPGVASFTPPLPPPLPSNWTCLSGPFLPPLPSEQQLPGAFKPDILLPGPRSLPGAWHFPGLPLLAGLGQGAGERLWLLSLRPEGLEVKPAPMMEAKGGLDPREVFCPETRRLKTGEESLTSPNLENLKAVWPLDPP
In short: as §1

ETS2 = target: T8, ETS2 (Homo sapiens, UniProt P15036 1-469); conditions: protein: recombinant; tags: N-terminal GST; dsDNA, one strand shown
T8 sequence: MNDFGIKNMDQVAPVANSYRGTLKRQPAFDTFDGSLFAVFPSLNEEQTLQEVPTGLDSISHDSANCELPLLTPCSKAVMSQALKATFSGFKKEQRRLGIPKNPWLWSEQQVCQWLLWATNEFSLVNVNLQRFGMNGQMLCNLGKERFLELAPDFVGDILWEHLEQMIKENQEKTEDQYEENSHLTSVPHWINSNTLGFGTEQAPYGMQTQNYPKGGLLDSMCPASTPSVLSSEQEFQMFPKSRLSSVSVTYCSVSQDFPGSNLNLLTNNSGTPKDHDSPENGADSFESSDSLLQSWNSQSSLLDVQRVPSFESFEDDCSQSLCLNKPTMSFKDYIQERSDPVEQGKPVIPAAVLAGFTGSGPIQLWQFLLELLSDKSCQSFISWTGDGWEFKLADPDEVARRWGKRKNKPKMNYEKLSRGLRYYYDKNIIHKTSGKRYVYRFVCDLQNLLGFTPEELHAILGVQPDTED
In short: as §1

SPDEF = target: T9, SPDEF (Homo sapiens, UniProt O95238 1-335); conditions: protein: recombinant; tags: N-terminal GST; dsDNA, one strand shown
T9 sequence: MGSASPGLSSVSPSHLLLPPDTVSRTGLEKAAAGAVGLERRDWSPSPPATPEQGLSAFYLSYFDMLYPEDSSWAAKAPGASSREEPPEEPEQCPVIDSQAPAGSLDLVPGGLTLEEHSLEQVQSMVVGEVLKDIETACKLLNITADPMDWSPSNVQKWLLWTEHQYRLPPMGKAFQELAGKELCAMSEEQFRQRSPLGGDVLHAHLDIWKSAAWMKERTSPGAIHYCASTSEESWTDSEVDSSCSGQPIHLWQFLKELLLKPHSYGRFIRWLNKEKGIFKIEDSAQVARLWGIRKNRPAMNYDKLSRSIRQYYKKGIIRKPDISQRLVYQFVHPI
In short: as §1

ETV7 = target: T10, ETV7 (Homo sapiens, UniProt Q9Y603 1-341); conditions: protein: recombinant; tags: N-terminal GST; dsDNA, one strand shown
T10 sequence: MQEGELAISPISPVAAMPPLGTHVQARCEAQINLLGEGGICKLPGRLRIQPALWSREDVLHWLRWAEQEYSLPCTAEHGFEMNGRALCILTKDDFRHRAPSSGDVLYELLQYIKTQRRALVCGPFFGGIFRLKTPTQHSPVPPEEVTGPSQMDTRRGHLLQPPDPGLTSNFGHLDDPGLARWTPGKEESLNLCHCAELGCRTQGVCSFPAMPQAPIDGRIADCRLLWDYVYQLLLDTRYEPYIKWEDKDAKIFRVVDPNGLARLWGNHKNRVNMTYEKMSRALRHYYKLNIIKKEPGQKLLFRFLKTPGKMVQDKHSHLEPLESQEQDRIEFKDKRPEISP
In short: as §1

ELF5 = target: T11, ELF5 (Homo sapiens, UniProt Q9UKW6-2 1-255); conditions: protein: recombinant; tags: N-terminal GST; dsDNA, one strand shown
T11 sequence: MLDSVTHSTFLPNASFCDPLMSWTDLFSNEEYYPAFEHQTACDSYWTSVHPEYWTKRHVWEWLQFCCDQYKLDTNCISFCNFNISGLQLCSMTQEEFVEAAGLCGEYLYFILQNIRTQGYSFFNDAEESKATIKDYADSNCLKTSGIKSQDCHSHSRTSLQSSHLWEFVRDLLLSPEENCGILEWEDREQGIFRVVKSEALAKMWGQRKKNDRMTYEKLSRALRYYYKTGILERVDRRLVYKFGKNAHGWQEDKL
In short: as §1

ETV3 = target: T12, ETV3 (Homo sapiens, UniProt P41162-2 1-143); conditions: protein: recombinant; tags: N-terminal GST; dsDNA, one strand shown
T12 sequence: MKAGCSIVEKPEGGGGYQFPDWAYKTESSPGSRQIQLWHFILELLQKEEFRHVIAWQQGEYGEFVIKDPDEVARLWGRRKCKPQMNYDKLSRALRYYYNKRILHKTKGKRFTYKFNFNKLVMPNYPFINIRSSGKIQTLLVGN
In short: as §1

ETV6 = ETV6 (Homo sapiens, UniProt P41212 1-452); conditions: protein: recombinant; tags: N-terminal GST; dsDNA, one strand shown
ETV6, sequence (P41212 whole entry): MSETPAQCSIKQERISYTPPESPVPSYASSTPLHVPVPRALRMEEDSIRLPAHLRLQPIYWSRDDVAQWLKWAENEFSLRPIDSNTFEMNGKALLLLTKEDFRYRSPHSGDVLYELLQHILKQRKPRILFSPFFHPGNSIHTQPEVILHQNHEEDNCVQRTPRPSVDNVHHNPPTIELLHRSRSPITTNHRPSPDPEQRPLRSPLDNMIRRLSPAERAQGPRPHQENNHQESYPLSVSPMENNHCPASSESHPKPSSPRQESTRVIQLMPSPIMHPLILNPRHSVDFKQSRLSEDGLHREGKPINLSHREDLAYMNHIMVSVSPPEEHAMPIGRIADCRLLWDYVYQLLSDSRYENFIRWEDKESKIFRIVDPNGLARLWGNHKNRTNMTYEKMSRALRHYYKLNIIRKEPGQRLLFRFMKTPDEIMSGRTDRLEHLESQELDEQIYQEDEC
In short: as §1

Sequence	binding signal (FEV)	binding signal (ETV5)	binding signal (HSF1)	binding signal (SPIC)	binding signal (ELF4)	binding signal (ELK4)	binding signal (ETV2)	binding signal (ELF3)	binding signal (CRX)	binding signal (ETV1)	binding signal (ERF)	binding signal (ETV3L)	binding signal (ETS2)	binding signal (SPDEF)	binding signal (ETV7)	binding signal (ELF5)	binding signal (ETV3)	binding signal (ETV6)
TCCTCA	1.52 fold enrichment (6-mer frequency, TF over GST control)	1.52 fold enrichment (6-mer frequency, TF over GST control)	1.2 fold enrichment (6-mer frequency, TF over GST control)	1.63 fold enrichment (6-mer frequency, TF over GST control)	1.57 fold enrichment (6-mer frequency, TF over GST control)	1.67 fold enrichment (6-mer frequency, TF over GST control)	1.66 fold enrichment (6-mer frequency, TF over GST control)	1.44 fold enrichment (6-mer frequency, TF over GST control)	1.4 fold enrichment (6-mer frequency, TF over GST control)	1.48 fold enrichment (6-mer frequency, TF over GST control)	1.32 fold enrichment (6-mer frequency, TF over GST control)	1.62 fold enrichment (6-mer frequency, TF over GST control)	1.56 fold enrichment (6-mer frequency, TF over GST control)	1.59 fold enrichment (6-mer frequency, TF over GST control)	1.38 fold enrichment (6-mer frequency, TF over GST control)	2.13 fold enrichment (6-mer frequency, TF over GST control)	1.61 fold enrichment (6-mer frequency, TF over GST control)	1.54 fold enrichment (6-mer frequency, TF over GST control)
AAACAC	1.31 fold enrichment (6-mer frequency, TF over GST control)	1.24 fold enrichment (6-mer frequency, TF over GST control)	1.09 fold enrichment (6-mer frequency, TF over GST control)	1.24 fold enrichment (6-mer frequency, TF over GST control)	1.34 fold enrichment (6-mer frequency, TF over GST control)	1.27 fold enrichment (6-mer frequency, TF over GST control)	1.36 fold enrichment (6-mer frequency, TF over GST control)	1.33 fold enrichment (6-mer frequency, TF over GST control)	1.05 fold enrichment (6-mer frequency, TF over GST control)	1.26 fold enrichment (6-mer frequency, TF over GST control)	1.34 fold enrichment (6-mer frequency, TF over GST control)	1.37 fold enrichment (6-mer frequency, TF over GST control)	1.38 fold enrichment (6-mer frequency, TF over GST control)	1.31 fold enrichment (6-mer frequency, TF over GST control)	1.34 fold enrichment (6-mer frequency, TF over GST control)	1.3 fold enrichment (6-mer frequency, TF over GST control)	1.33 fold enrichment (6-mer frequency, TF over GST control)	1.32 fold enrichment (6-mer frequency, TF over GST control)
